Screening results as filed in PubChem BioAssay.
RXFP1 antag – blocks the human relaxin receptor RXFP1. Q9HBX9. HEK293-RXFP1, relaxin-stimulated cAMP HTRF, 30 min; active compounds read low. activity change, negative = inhibition, % at 57.5 µM. 0.59% of 350,000 active;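 active = activity change of -60% or lower, but not beyond a set lower limit; inconclusive = change between -60% and -40%, or beyond the set limit; inactive = change above -40%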; also: % is scaled to controls: 0 for no effect and ±100 for the full control effect
pAkt inh – inhibitors of Akt phosphorylation; Neuro2A IGF-stimulated pAkt S473 HTRF, 20 min; active compounds read low; activity change, % for hits at 50 µM; 0.32% of 360,000 active; in the data active = activity change below about -80%; inconclusive = mostly about -51% to -80%; also: % is scaled to controls: 0 for no effect and ±100 for the full control effect
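Single-point screen (50 µM final compound) in Neuro2A cells stimulated 20 min with 6 nM IGF at 37 deg C. After lysis, Ser473-phosphorylated Akt read by HTRF (ex 330 nm, em 615/665 nm) as the 665/615 ratio.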
RXFP1 agonist – RXFP1 (human) receptor agonism; Q9HBX9; HEK293T-RXFP1 cAMP TR-FRET, 30 min; response scale: percent of porcine relaxin response, buffer zero; Potency, µM (doses to about 57.5 µM), for the others: at the top dose activation, usual class: activators; 0.3% of 370,000 active; AID 2676; active = well fitted activation curve with a large enough effect; inconclusive = small, poorly fitted or top-dose-only effect; also: potency is read from the fitted curve at half-maximal effect; % is scaled to controls: 0 for no effect and ±100 for the full control effect; nearly all actives have a fitted effect of over 60% in size
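cAMP rise read by TR-FRET after 30 min, 37C compound exposure (up to 58 uM) in RXFP1-transfected HEK293 cells with Ro 20174 present. EC50 from Hill-equation fits, with 29 nM porcine relaxin as 100% and buffer as basal.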
gsp antagonist – gsp mutant antagonism; gsp-mutant cells, cAMP HTRF, 30 min; Potency, µM (top dose mostly 76.9 µM), for inactives: at the highest dose activity change, negative = inhibition, most hits filed as inhibitors; 0.4% of 340,000 active; AID 624288; calls by dose curve; cell line not stated here;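 also: intracellular cAMP measured with PDE inhibitor Ro 20-1724 present during compound exposure; potency is read from the fitted curve at half-maximal effect; % is scaled to controls: 0 for no effect and ±100 for the full control effect; nearly all actives have a fitted effect of over 65% in size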
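Cells, 2000/well, grown 16–24 h in DMEM 10% FBS with 0.5 mg/ml G418, then compounds plus […] (300 uM addition stock), 30 min at 37C. cAMP read by HTRF (cAMP-d2 and anti-cAMP antibody-K in lysis buffer) after 30 min RT.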
gsp agonist – agonists of gsp mutant (McCune-Albright syndrome). gsp mutant cells, cAMP HTRF, 30 min. AID 624287. Potency, µM (titrated, usually from 76.9 µM), for inactives: at the highest dose activation (cAMP increase), actives largely listed as activators. 0.13% of 340,000 active; active = well fitted activation curve with a large enough effect; inconclusive = small, poorly fitted or top-dose-only effect, or another doubt; inactive = no such curve, though single readings can be large or run the other way; cell line not stated here;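 also: phosphodiesterase inhibitor Ro 20-1724 added with compounds to block cAMP breakdown; potency is read from the fitted curve at half-maximal effect; nearly all actives have a fitted effect of over 60% in size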
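Cells stably selected in G418 were plated at 2000/well, grown 16-24 hr, then given compounds in DMSO with the PDE inhibitor […] (300 uM solution added) for 30 min at 37C; cAMP was read by HTRF.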
TSHR antag – blocks TSH signaling through the human TSH receptor. AID 504810. 0.2% of 330,000 active. activity change, negative = inhibition, % at 11.5 µM. TSHR-expressing cells, TSH-stimulated cAMP HTRF, 2 h; active compounds read low;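 active = activity change below a set negative limit, meaning inhibition stronger than a set level, cut at about -70% in these data; inconclusive = activity change between two set negative limits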; also: % is scaled to controls: 0 for no effect and ±100 for the full control effect
Target sequence (P16473 whole entry, looked up): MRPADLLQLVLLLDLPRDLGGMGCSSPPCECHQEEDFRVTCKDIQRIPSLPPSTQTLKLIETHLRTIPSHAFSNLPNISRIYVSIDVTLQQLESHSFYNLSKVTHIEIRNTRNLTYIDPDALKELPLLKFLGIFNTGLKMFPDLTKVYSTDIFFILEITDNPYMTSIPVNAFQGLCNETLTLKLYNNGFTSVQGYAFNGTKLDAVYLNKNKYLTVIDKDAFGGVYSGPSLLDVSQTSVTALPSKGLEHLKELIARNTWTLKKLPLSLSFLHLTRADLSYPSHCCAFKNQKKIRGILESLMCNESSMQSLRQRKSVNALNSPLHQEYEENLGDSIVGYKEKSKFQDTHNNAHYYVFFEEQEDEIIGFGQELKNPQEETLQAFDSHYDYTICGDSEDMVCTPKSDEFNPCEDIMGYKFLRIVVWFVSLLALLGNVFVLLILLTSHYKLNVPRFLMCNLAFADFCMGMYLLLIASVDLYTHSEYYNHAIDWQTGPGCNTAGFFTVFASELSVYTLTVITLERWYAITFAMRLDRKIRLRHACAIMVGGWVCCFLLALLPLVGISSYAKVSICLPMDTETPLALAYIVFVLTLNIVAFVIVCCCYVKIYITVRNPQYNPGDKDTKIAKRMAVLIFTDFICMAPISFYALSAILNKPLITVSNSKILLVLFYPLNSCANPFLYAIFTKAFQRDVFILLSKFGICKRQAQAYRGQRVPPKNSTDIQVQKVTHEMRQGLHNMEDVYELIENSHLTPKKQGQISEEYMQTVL
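TSHR-expressing cells were treated with compounds, then stimulated with TSH at EC80 (4nM final) for 2 hours at 37 deg C. Cellular cAMP was measured by HTRF competition between lysate cAMP and cAMP-d2 for a cryptate-labelled anti-cAMP antibody.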
Starred values were filed as active, the others as inactive; i = inactive; ? = inconclusive; · = no result given; [ ] = another dose, or the depositor's remark. A selection: hits, their analogues and other compounds. The true share with any hit is near 1.3%.

SMILES	RXFP1 antag	pAkt inh	RXFP1 agonist	gsp antagonist	gsp agonist	TSHR antag
CC1CCN(c2ccc([N+](=O)[O-])cc2C(=O)NCC2CCCO2)CC1 (stereo unspecified)	-1.6	i	1.1%	-3.0%	-36.6%	-3.6
CCC(C)(C)n1nnnc1C(c1ccc(OC)c(OC)c1)N1CCN(c2ccccc2)CC1 (stereo unspecified)	1.0	-105.0%*	0.4%	-9.8%	-10.1%	3.3
O=C(CNC(=O)N1CC(=O)Nc2ccccc21)NCc1ccccc1	4.1	i	0.7%	10.8%	?	0.0
CC12CCC(=O)N1C(C(=O)Nc1nc3ccc(Cl)cc3s1)CS2 (stereo unspecified)	-60.4*	i	0.4%	-16.4%	4.4%[15.4 µM]	-18.7
CN(C(=O)Nc1ccc(Cl)cc1)c1c2c(nn1C)CCCC2	0.6	-86.7%*	0.7%	0.3%	2.4%	-1.9
COC(=O)C(C)Sc1ccc2nnc(-c3ccccc3)n2n1 (stereo unspecified)	-0.4	i	25.1µM*	0.6%	10µM*	-1.8
COC(=O)c1ccc(C(=O)OC)c(=O)[nH]1	1.3	i	-4.9%	-8.8%	11.5%	6.2
O=C(OCc1cc(=O)n2cc(Br)ccc2n1)C1COc2ccccc2O1 (stereo unspecified)	-9.9	i	9.2%	-3.8%	10µM*	0.0
Cc1cc(C)c2cc(C#N)c(NCCCNC(=O)c3cccnc3)nc2c1	-6.7	i	·	·	-34.5%	·
CCOC(=O)c1sc(NC(C)=O)c(C(=O)OCC)c1C	13.3	i	3.3%	14.7%	10.3%	-5.7
CCN(CC)c1ccc(NC2=C(Cl)C(=O)c3ccccc3C2=O)cc1	1.2	i	-4.0%	-5.2%	-11.2%	-92.8*
C/C(=N\O)c1ccc2c3c([nH]c2c1)CCCC3	?	-90.2%*	0.9%	-7.8%	?	-0.3
CCOC(=O)CSc1nc(C(C)C)nc2sc(C)c(C)c12	-60.5*	i	0.1%	-10.1%	7.0%[15.4 µM]	-9.3
COc1ccc(CNC(=O)CCC2N=C3c4ccccc4N=C(SCC(=O)NCC4CCCO4)N3C2=O)cc1 (stereo unspecified)	-10.4	i	16.4%	-13.6%	?	19.2
Cc1ccc(-c2nc(N)sc2-c2ccccc2)cc1C	-83.8*	i	1.9%	-7.6%	1.9%	-18.2
O=C(COc1ccccc1)N1CCN(c2nnc(-c3ccccc3)c3ccccc23)CC1	27.7	i	2.6%	?	-2.8%	-20.6
CCOc1ccc(NC(=O)c2ccc3c(=O)n4nc(Nc5ccccc5C)sc4nc3c2)cc1	·	·	2.6%	·	·	·
COCCCn1c(=S)[nH]c2ncccc2c1=O	-7.9	-122.5%*	1.1%	11.9%	15.2%	-2.1
Cc1nn(-c2ccccc2)c(C)c1/C=N/O	-20.8	-111.4%*	2.2%	6.7%	10.5%	-1.2
CC(C)CC(=O)Nc1ccc(C(=O)CN2CCN(c3ccc(O)cc3)CC2)cc1	-28.8	i	0.6%	-0.3%	9.4%	-5.0
Cc1cn([C@@H](CCCCNC(=O)OC(C)(C)C)C(=O)NCCCCCCCCCCC(=O)N2CCN(C(=O)OC(C)(C)C)CC2)nn1	·	i	0.0%	28.2µM*	·	?
O=C(O)C1CSC2(c3ccc4c(c3)OCCO4)CCC(=O)N12 (stereo unspecified)	4.0	-114.8%*	1.3%	-4.8%	-17.6%	-7.2
COc1ccc(N2C(=O)C3CCCN3C2c2ccc(C)o2)cc1 (stereo unspecified)	·	i	3.4%	50.1µM*	-5.8%	2.2
c1ccc(-c2c(-c3ccccc3)n(Cc3ccco3)c3ncnc(NCCCn4ccnc4)c23)cc1	-65.2*	i	4.7%	-4.2%	-42.8%	2.1
COc1ccccc1N1CCN(c2ncnc3n[nH]c(Br)c23)CC1	·	i	·	·	·	·
SMILES	RXFP1 antag	pAkt inh	RXFP1 agonist	gsp antagonist	gsp agonist	TSHR antag
Cc1ccc2c(c1)nnn2C1CCN(C(=O)NCc2ccccc2)CC1	?	i	-1.6%	-2.7%	8.7%[15.4 µM]	8.1
COc1ccc([C@H]2CC(=O)C=C(c3ccc(CNC(=O)OC(C)(C)C)cc3)C2)cc1	·	i	0.3%	35.5µM*	9.8%	-31.9
O=C(Nc1ccccc1)N1CCN(c2nc(-c3ccccc3)ns2)CC1	-17.7	i	1.4%	35.5µM*	8.9%[15.4 µM]	-7.4
CN(Cc1ccccc1)c1ncnc2c1nc1n2CCCC1	16.0	·	3.4%	·	·	·
Fc1ccc(Nc2nnc(C(F)(F)F)s2)cc1	1.5	i	-1.5%	7.0%	22.9%[15.4 µM]	13.3
COc1ccc(C(=O)NCC2(c3ccccc3)CCCC2)c(OC)c1	-5.3	i	-0.7%	?	-13.9%	2.1
C=C1C(=C/C=C2\CCC[C@]3(C)[C@@H]([C@H](C)/C=C/[C@@H](O)C4CC4)CC[C@@H]23)C[C@@H](O)C[C@@H]1O	-72.3*	·	·	·	·	·
CCOc1ccc(NC(=O)CN2C(=O)C3(SCC(=O)N3c3ccc(F)cc3)c3ccccc32)cc1 (stereo unspecified)	·	·	-4.5%	·	·	·
Cc1ccc(NC(=O)CCSc2nnc(-c3ccco3)o2)cc1	-9.2	i	0.0%	-4.8%	7.0%	19.5
Cc1cccc(Nc2nc(-c3ccc(O)cc3O)cs2)n1	-78.9*	i	0.7%	-5.3%	-12.9%	39.0
O=c1cc(-c2ccccc2)[nH]n1-c1nc2ccccc2[nH]1	-75.6*	i	-1.7%	-13.2%	-4.0%	2.5
COC(=O)C[C@H]1N(S(=O)(=O)c2ccc(C)cc2)C(C(C)C)CC1(C(=O)OC)C(=O)OC (stereo partly specified)	·	i	·	·	·	·
O=C(NCC1CCN(c2ccc(S(=O)(=O)N3CCOCC3)cc2)CC1)Nc1ccccc1F	-2.7	i	-0.7%	-11.5%	2.5%[15.4 µM]	2.4
Cc1ccc(SCC(=O)NCc2ccccc2C)cc1	1.6	i	0.1%	1.4%	-22.8%	-122.1*
CCCN(CC(=O)Nc1ccccc1OC)C(=O)CN1C(=O)NC(C)(C)C1=O	3.4	i	·	·	2.6%	·
CCCNC(=O)c1nnsc1S(=O)c1ccc(Cl)cc1 (stereo unspecified)	-71.2*	i	1.0%	?	13.9%[15.4 µM]	-38.4
CCCNC(=O)c1nnsc1S(=O)(=O)c1ccc(Cl)cc1	-63.2*	i	-2.5%	10.7%	7.2%[15.4 µM]	?
CCCCNc1c(-c2cccc(-c3cc(C(C)=O)cs3)c2)nc2cc(C)ccn12	·	i	-1.2%	31.6µM*	21.7%	-36.9
CC(=O)CSc1nc(N)c(C#N)c(-c2cccs2)c1C#N	-11.2	i	3.3%	0.3%	2.4%	-10.1
CN1Cc2cc(C(=O)N3CCC(C4CCNCC4)CC3)ccc2NC(CC(=O)O)C1=O (stereo unspecified)	-3.7	·	·	·	·	·
COc1ccc(/C=c2\s/c(=C/C(=O)c3ccc(C)cc3)[nH]c2=O)c(OC)c1	-17.8	i	2.3%	-1.2%	-2.1%[15.4 µM]	5.2
CC1=CCC(C(=O)O)C(C(=O)Nc2nc3ccc(S(C)(=O)=O)cc3s2)C1 (stereo unspecified)	-0.8	-120.3%*	-0.9%	-2.9%	-50.8%	24.9
CCOC(=O)CSc1nc2sc(C)c(C)c2c(=O)n1C	-4.8	i	1.0%	5.6%	-44.7%	-6.8
